The values below come from PubChem BioAssay AID1210 (NMMLSC, 2008).

Structures are written as SMILES. The source made the active and inactive calls.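 Rule for the calls: active = blocks over 70% of labeled estradiol binding at 10 µM, or over a set limit at 100 nM; inactive = the rest.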

This assay concerns the target Estrogen receptor beta (Homo sapiens) (UniProt Q92731). The experiment in a line: ERbeta ligand binders by competition, primary screen, cell-based, Cos7 ERbeta-GFP, flow cytometry (AID 1210).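 Note: 0% = DMSO vehicle wells and 100% = complete loss of labeled estradiol signal.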 The following applies: fluorescent estrogen binding, stronger effect = higher value.
Setting [1] is: ligand binding inhibition, at 0.1 µM.

Chain of Estrogen receptor beta (Homo sapiens) (Q92731 whole entry, looked up): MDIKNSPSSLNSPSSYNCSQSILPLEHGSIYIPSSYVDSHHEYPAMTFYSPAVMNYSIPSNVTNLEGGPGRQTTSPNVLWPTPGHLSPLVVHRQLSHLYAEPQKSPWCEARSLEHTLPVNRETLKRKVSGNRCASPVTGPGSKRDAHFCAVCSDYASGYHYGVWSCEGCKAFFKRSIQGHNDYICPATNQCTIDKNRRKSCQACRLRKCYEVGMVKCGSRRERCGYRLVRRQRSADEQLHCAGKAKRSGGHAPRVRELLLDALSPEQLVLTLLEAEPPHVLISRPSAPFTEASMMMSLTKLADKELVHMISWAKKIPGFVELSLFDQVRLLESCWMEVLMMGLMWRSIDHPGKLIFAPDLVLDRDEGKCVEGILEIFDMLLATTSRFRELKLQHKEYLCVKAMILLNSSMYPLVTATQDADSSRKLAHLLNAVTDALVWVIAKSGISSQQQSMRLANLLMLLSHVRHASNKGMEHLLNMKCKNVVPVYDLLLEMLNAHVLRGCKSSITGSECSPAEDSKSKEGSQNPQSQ

As usually defined, the inhibition is the change of the read-out against control, counted positive when it falls. `CCOC(=O)c1cc2c(c(CSc3nc4ccccc4c(=O)n3Cc3ccco3)c1)OCOC2`: the inhibition (at 10 µM) was 67% (inactive) and the inhibition under setting [1] was determined as 4%.

For `Oc1ccc(-c2nc(-c3ccc(O)c(O)c3)cs2)cc1`, the inhibition by setting is: (at 10 µM) 55% (inactive); under setting [1], 54%.

For the compound `Cc1cc(C)c(S(=O)(=O)/N=C2\C=CC(=O)C(Cl)=C2)c(C)c1`, the inhibition was 0% (inactive) (at 10 µM) and 16% under setting [1].

With `CCc1ccc(Nc2nc(N)nc(CSc3nnnn3-c3ccccc3)n2)cc1`, the inhibition reads like this: (at 10 µM) 67% (inactive); under setting [1], 8%.

`CN1CCC(=NNC(=O)c2cn(-c3ccccc3)nc2-c2ccccc2)CC1`: the inhibition was 32% (inactive) (at 10 µM) and 6% under setting [1].

As to `COc1ccc(C2CC(c3ccccc3)=NN2C(=O)CSc2nccc(=O)[nH]2)cc1` (stereo not drawn), the inhibition runs as follows: (at 10 µM) 33% (inactive); under setting [1], 37%.

Consider `COc1ccc(Cl)cc1NC(=O)c1ocnc1C`, for which the inhibition runs as follows: (at 10 µM) 50% (inactive); under setting [1], 3%.

For the compound `COc1cc(NC(=O)c2cccs2)c(C(=O)OCC(=O)NCc2ccco2)cc1OC`, the inhibition is, setting by setting: (at 10 µM) 41% (inactive); under setting [1], 47%.

Consider `COc1ccc2c(c1)c(=O)oc1cc(OCC(=O)NC3CCCCC3)ccc12`, for which the inhibition is 31% (inactive) (at 10 µM) and 22% under setting [1].

In the case of `CCOc1ccccc1N1CSC2=C(C#N)C(c3c(OC)ccc4ccccc34)CC(=O)N2C1` (stereo not drawn), the inhibition runs as follows: (at 10 µM) 35% (inactive); under setting [1], 28%.

On to `COC(=O)c1ccc(C2Nc3ccc(/C(C)=N/NC(=O)C(OC)c4ccccc4)cc3C3C=CCC32)cc1` (stereo not drawn), for which the inhibition runs as follows: (at 10 µM) 22% (inactive); under setting [1], 40%.

Regarding `CCOC(=O)CN1C(c2ccc(O)cc2)Nc2ccc(Br)cc2C1c1ccccc1` (stereo not drawn), the inhibition by setting is: (at 10 µM) 48% (inactive); under setting [1], 23%.

`Cc1cc(C)n2nc(SCc3cc(=O)oc4cc(O)ccc34)nc2n1`: the inhibition is 19% (inactive) (at 10 µM) and 19% under setting [1].

For the compound `Cc1ccc(S(=O)(=O)N2CCCCC2)cc1C(=O)Nc1ncn[nH]1`, the inhibition runs as follows: (at 10 µM) 13% (inactive); under setting [1], 23%.

For `O=S(=O)(/N=C(/Sc1ccccc1)c1ccccc1)c1ccccc1`, the inhibition was 32% (inactive) (at 10 µM) and 20% under setting [1].

Turning to `O=C(NNC(=O)c1ccc(SCC2CCCO2)c([N+](=O)[O-])c1)c1ccc(Cl)c([N+](=O)[O-])c1` (stereo not drawn), the inhibition was 0% (inactive) (at 10 µM) and 4% under setting [1].

As for `COc1ccc(CNC(=O)COC(=O)c2cc(-c3ccco3)nc3ccccc23)cc1`, the inhibition by setting is: (at 10 µM) 18% (inactive); under setting [1], 8%.

For `Cc1ccc(N=Cc2c(O)n(-c3ccc4c(c3)OCO4)c(=O)c3ccccc23)cc1`, the inhibition is 15% (inactive) (at 10 µM) and 21% under setting [1].

As to `C/C(N)=C(/C#N)C(=O)CSc1nnc(-c2ccc(OC(F)F)cc2)o1`, the inhibition is, setting by setting: (at 10 µM) 37% (inactive); under setting [1], 23%.

Turning to `O=c1cc(-c2ccco2)oc2c1ccc1ccccc12`, the inhibition is, setting by setting: (at 10 µM) 49% (inactive); under setting [1], 22%.

On to `Cc1nn(-c2ccccc2)c(Cl)c1/C=N/Nc1ccc(S(=O)(=O)Nc2ccccc2C(=O)O)cc1[N+](=O)[O-]`, for which the inhibition reads like this: (at 10 µM) 15% (inactive); under setting [1], 53%.

For `Cc1csc(C(C#N)C(=O)c2ccncc2)n1` (stereo not drawn), the inhibition is 13% (inactive) (at 10 µM) and 4% under setting [1].

In the case of `CCN(CC)c1ccc(-c2nn3c(-c4ccccc4OC)nnc3s2)cc1`, the inhibition was 32% (inactive) (at 10 µM) and 24% under setting [1].

As to `Nc1ccc(-c2nc3ccc(C(=O)O)cc3s2)cc1`, the inhibition (at 10 µM) was 65% (inactive) and the inhibition under setting [1] is 10%.

On to `CC(=O)c1ccc(NC(=S)N2CCC(O)CC2)cc1`, for which the inhibition runs as follows: (at 10 µM) 41% (inactive); under setting [1], 23%.

With `COc1cc2c(cc1OC)C(Cc1ccc(O)cc1)NCC2` (stereo not drawn), the inhibition is 23% (inactive) (at 10 µM) and 13% under setting [1].

Regarding `CCCOc1ccc(-c2nn(-c3ccccc3)cc2/C=C2\SC(N)=NC2=O)cc1`, the inhibition reads like this: (at 10 µM) 36% (inactive); under setting [1], 19%.

Take `Cc1ccc(C)c(/C(O)=C2/C(=O)C(=O)N(CCN3CCOCC3)C2c2ccco2)c1` (stereo not drawn): the inhibition (at 10 µM) is 23% (inactive) and the inhibition under setting [1] was 17%.

Consider `O=C(CSc1nc(C2CCCCC2)n(-c2ccccc2)n1)NCC(F)(F)F`, for which the inhibition (at 10 µM) was 0% (inactive) and the inhibition under setting [1] was determined as 21%.

With `O=C(Cc1cccs1)Nc1nncs1`, the inhibition was 26% (inactive) (at 10 µM) and 16% under setting [1].

As to `COC(=O)c1c(NC(=O)Cc2cccs2)sc2c1CCCC2`, the inhibition reads like this: (at 10 µM) 41% (inactive); under setting [1], 18%.

As for `COc1cc(C2Nc3c(F)cccc3C3C=CCC32)cc(Br)c1OC` (stereo not drawn), the inhibition reads like this: (at 10 µM) 0% (inactive); under setting [1], 25%.

On to `CCOC(=O)C1=c2/c(=C/c3ccccc3OC)c(N)c(C#N)n2C(=O)C(c2ccccc2OC)S1` (stereo not drawn), for which the inhibition is 34% (inactive) (at 10 µM) and 46% under setting [1].

Take `O=C1OC(c2ccc(O)cc2)(c2ccc(O)cc2)c2ccccc21`: the inhibition by setting is: (at 10 µM) 51% (inactive); under setting [1], 11%.
